Measurements: PubChem BioAssay (NCATS)
Results filed as inconclusive are left out. Entries that show only a call come without a potency. Unmarked numbers belong to inactive results. Activity calls are given as the source filed them. Calls follow the shape of the dose curve; as a rule, active = well fitted cell-killing curve with a large enough effect; inconclusive = small, poorly fitted or top-dose-only effect, or effect the other way; inactive = no such curve, though single readings can be large or run the other way.

Experiments:
[1] = Quantitative High-Throughput drug screen in 47 multiple myeloma cell lines against the NCATS MIPE library collection: MM1R_ATCC cell viability assay (AID 1918981); also: nearly all actives have a fitted effect of over 35% in size
Summary of the method: (§1)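 Myeloma cells (500/well) treated with MIPE 4.0 compounds for 48 h at 37 °C, 5% CO2. Viability read as ATP via CellTiter-Glo luminescence after 5 min at RT; DMSO-only wells = 100%, media-only = 0% viability.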

[2] = Quantitative High-Throughput drug screen in 47 multiple myeloma cell lines against the NCATS MIPE library collection: KMS28PE_JCRB cell viability assay (AID 1918983); also: nearly all actives have a fitted effect of over 35% in size
Summary of the method: as §1

[3] = Quantitative High-Throughput drug screen in 47 multiple myeloma cell lines against the NCATS MIPE library collection: KMS34_JCRB cell viability assay (AID 1918985); also: nearly all actives have a fitted effect of over 40% in size
Summary of the method: as §1

[4] = Quantitative High-Throughput drug screen in 47 multiple myeloma cell lines against the NCATS MIPE library collection: XG6_PLB cell viability assay (AID 1919865); also: nearly all actives have a fitted effect of over 40% in size
Summary of the method: as §1

[5] = Quantitative High-Throughput drug screen in 47 multiple myeloma cell lines against the NCATS MIPE library collection: XG1_PLB cell viability assay (AID 1919866); also: nearly all actives have a fitted effect of over 35% in size
Summary of the method: as §1

[6] = Quantitative High-Throughput drug screen in 47 multiple myeloma cell lines against the NCATS MIPE library collection: VP6_DJ cell viability assay (AID 1919867); also: nearly all actives have a fitted effect of over 40% in size
Summary of the method: as §1

[7] = Quantitative High-Throughput drug screen in 47 multiple myeloma cell lines against the NCATS MIPE library collection: PE2_PLB cell viability assay (AID 1919869); also: nearly all actives have a fitted effect of over 35% in size
Summary of the method: as §1

[8] = Quantitative High-Throughput drug screen in 47 multiple myeloma cell lines against the NCATS MIPE library collection: RPMI8226_ATCC cell viability assay (AID 1919871); also: nearly all actives have a fitted effect of over 30% in size
Summary of the method: as §1

[9] = Quantitative High-Throughput drug screen in 47 multiple myeloma cell lines against the NCATS MIPE library collection: OPM2_DSMZ cell viability assay (AID 1919872); also: nearly all actives have a fitted effect of over 30% in size
Summary of the method: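 Myeloma cells (500 per well) were exposed to MIPE 4.0 compounds by pin transfer and incubated 48 hours at 37C, 5% CO2. Viability was read as ATP by CellTiter-Glo luminescence, normalised to DMSO (100%) and media-only (0%) wells.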

[10] = Quantitative High-Throughput drug screen in 47 multiple myeloma cell lines against the NCATS MIPE library collection: KMS11_JCRBsus cell viability assay (AID 1919873); also: nearly all actives have a fitted effect of over 50% in size
Summary of the method: as §1

[11] = Quantitative High-Throughput drug screen in 47 multiple myeloma cell lines against the NCATS MIPE library collection: KMS28BM_JCRB cell viability assay (AID 1919874); also: nearly all actives have a fitted effect of over 35% in size
Summary of the method: as §1

[12] = Quantitative High-Throughput drug screen in 47 multiple myeloma cell lines against the NCATS MIPE library collection: L363_DSMZ cell viability assay (AID 1918984); also: nearly all actives have a fitted effect of over 40% in size
Summary of the method: as §1

[13] = Quantitative High-Throughput drug screen in 47 multiple myeloma cell lines against the NCATS MIPE library collection: OPM1_PLB cell viability assay (AID 1918989); also: nearly all actives have a fitted effect of over 40% in size
Summary of the method: as §1

[14] = Quantitative High-Throughput drug screen in 47 multiple myeloma cell lines against the NCATS MIPE library collection: SKMM1_PLB cell viability assay (AID 1919863); settings: SKMM1 myeloma viability, CellTiter-Glo ATP, 48 h; viability: hits give low values; also: nearly all actives have a fitted effect of over 35% in size
Summary of the method: as §1

[15] = Quantitative High-Throughput drug screen in 47 multiple myeloma cell lines against the NCATS MIPE library collection: U266_ATCC cell viability assay (AID 1919864); also: nearly all actives have a fitted effect of over 35% in size
Summary of the method: as §1

[16] = Quantitative High-Throughput drug screen in 47 multiple myeloma cell lines against the NCATS MIPE library collection: PCM6_Riken cell viability assay (AID 1919870); also: nearly all actives have a fitted effect of over 30% in size
Summary of the method: as §1

[17] = Quantitative High-Throughput drug screen in 47 multiple myeloma cell lines against the NCATS MIPE library collection: OCIMY7_PLB cell viability assay (AID 1918987); settings: OCI-MY7 myeloma viability, CellTiter-Glo ATP, 48 h; viability (% of DMSO): at 45.8 µM (top of the series); also: nearly all actives have a fitted effect of over 65% in size
Summary of the method: as §1

[18] = Quantitative High-Throughput drug screen in 47 multiple myeloma cell lines against the NCATS MIPE library collection: OCIMY5_PLB cell viability assay (AID 1918988); also: nearly all actives have a fitted effect of over 65% in size
Summary of the method: as §1

[19] = Quantitative High-Throughput drug screen in 47 multiple myeloma cell lines against the NCATS MIPE library collection: UTMC2_PLB cell viability assay (AID 1919868); settings: CellTiter-Glo ATP luminescence, 48 h; viability (% of DMSO control): at 45.8 µM (top of the series); also: nearly all actives have a fitted effect of over 55% in size
Summary of the method: as §1

[20] = Quantitative High-Throughput drug screen in 47 multiple myeloma cell lines against the NCATS MIPE library collection: LP1_DSMZ cell viability assay (AID 1918982); also: nearly all actives have a fitted effect of over 35% in size
Summary of the method: as §1
Potency is read from the fitted curve at half-maximal effect.

## C[C@@H]1C(=O)O[C@H]2CC34[C@H]5C[C@@H](C(C)(C)C)C36[C@H](OC(=O)[C@@H]6O)O[C@@]4(C(=O)O5)[C@]21O (stereo not given in full)
[1]
  Potency: inactive
[2]
  Potency: inactive
[3]
  Potency: inactive
[4]
  Potency: inactive
[5]
  Potency: inactive
[6]
  Potency: inactive
[7]
  Potency: inactive
[8]
  Potency: inactive
[9]
  Potency: inactive
[10]
  Potency: inactive
[11]
  Potency: inactive

## NC(=O)c1ncn([C@@H]2O[C@H](CO)[C@@H](O)[C@@H]2O)c1O
[1]
  Potency: inactive
[12]
  Potency: inactive
[3]
  Potency: inactive
[13]
  Potency: inactive
[14]
  viability: 102%
[15]
  Potency: inactive
[4]
  Potency: inactive
[6]
  Potency: inactive
[7]
  Potency: inactive
[16]
  Potency: inactive
[8]
  Potency: inactive
[9]
  Potency: inactive
[10]
  Potency: inactive
[11]
  Potency: inactive

## C#C[C@]1(O)CC[C@@H]2[C@@H]3CCc4cc(O)ccc4[C@H]3CC[C@@]21C
[1]
  Potency: 20.9 µM (active)
[17]
  Potency: 3.72 µM (active)
[18]
  Potency: 7.43 µM (active)
[14]
  Potency: 14.8 µM (active)
[15]
  Potency: 14.8 µM (active)
[4]
  Potency: 4.18 µM (active)
[5]
  Potency: 3.32 µM (active)
[6]
  Potency: 3.32 µM (active)
[7]
  Potency: 16.6 µM (active)
[16]
  Potency: 14.8 µM (active)
[10]
  Potency: 10.5 µM (active)
[11]
  Potency: 4.69 µM (active)

## C[C@]12CC[C@@H]3c4ccc(O)cc4CC[C@H]3[C@H]1CC[C@H]2O
[1]
  Potency: 14.8 µM (active)
[2]
  Potency: 29.6 µM (active)
[17]
  Potency: 5.9 µM (active)
[18]
  Potency: 9.35 µM (active)
[13]
  Potency: 16.6 µM (active)
[4]
  Potency: 5.9 µM (active)
[5]
  Potency: 6.62 µM (active)
[6]
  Potency: 8.33 µM (active)
[7]
  Potency: 16.6 µM (active)
[8]
  Potency: 18.7 µM (active)
[10]
  Potency: 14.8 µM (active)

## CC(O)(C#Cc1ccc2c(c1)N(c1nc(N)ncc1Cl)CC2)c1nccs1 (stereo not given)
[1]
  Potency: 18.7 µM (active)
[12]
  Potency: 16600 nM (active)
[17]
  Potency: 2.64 µM (active)
[13]
  Potency: 14.8 µM (active)
[15]
  Potency: 16.6 µM (active)
[4]
  Potency: 4.18 µM (active)
[5]
  Potency: 4.69 µM (active)
[6]
  Potency: 5.26 µM (active)
[19]
  Potency: 4.18 µM (active)
[7]
  Potency: 8.33 µM (active)
[10]
  Potency: 18.7 µM (active)

## CC(=O)C1=C(O)C=C2Oc3c(C(C)=O)c(O)c(C)c(O)c3C2(C)C1=O (stereo not given)
[1]
  Potency: inactive
[2]
  Potency: inactive
[3]
  Potency: inactive
[18]
  Potency: 0.0012 µM (active)
[5]
  Potency: inactive
[6]
  Potency: inactive
[19]
  Potency: inactive
[7]
  Potency: inactive
[16]
  Potency: inactive
[8]
  Potency: inactive
[9]
  Potency: inactive
[10]
  Potency: inactive
[11]
  Potency: inactive

## O=C(NNC(=O)c1ccc(CNS(=O)(=O)c2ccc(F)c(Cl)c2)cc1)c1ccccc1
[1]
  Potency: inactive
[2]
  Potency: inactive
[3]
  Potency: inactive
[18]
  Potency: inactive
[14]
  viability: 126%
[15]
  Potency: inactive
[4]
  Potency: inactive
[6]
  Potency: inactive
[19]
  Potency: inactive
[7]
  Potency: inactive
[16]
  Potency: inactive
[8]
  Potency: inactive
[9]
  Potency: inactive
[10]
  Potency: inactive
[11]
  Potency: inactive

## CCCCCCCN(CC)CCCC(O)c1ccc(NS(C)(=O)=O)cc1 (stereo not given)
[1]
  Potency: inactive
[3]
  Potency: inactive
[15]
  Potency: inactive
[5]
  Potency: 18.7 µM (active)
[8]
  Potency: inactive
[11]
  Potency: inactive

## COc1cc(CCc2cc(NC(=O)c3ccc(N4C[C@@H](C)N[C@@H](C)C4)cc3)n[nH]2)cc(OC)c1
[1]
  Potency: 26.4 µM (active)
[2]
  Potency: 13.2 µM (active)
[17]
  Potency: 18.7 µM (active)
[18]
  Potency: 16.6 µM (active)
[13]
  Potency: 14.8 µM (active)
[15]
  Potency: 20.9 µM (active)
[4]
  Potency: 8.33 µM (active)
[5]
  Potency: 14.8 µM (active)
[6]
  Potency: 7.43 µM (active)
[19]
  Potency: 4.18 µM (active)
[7]
  Potency: 11.8 µM (active)
[16]
  Potency: 13.2 µM (active)
[8]
  Potency: 18.7 µM (active)
[9]
  Potency: 13.2 µM (active)
[10]
  Potency: 4.69 µM (active)
[11]
  Potency: 16.6 µM (active)

## COc1cc2c(cc1OC)[C@@H]1C(=O)c3ccc4c(c3O[C@@H]1CO2)C=CC(C)(C)O4
[20]
  Potency: 29.6 nM (active)
[2]
  Potency: 0.418 µM (active)
[12]
  Potency: 26.4 nM (active)
[3]
  Potency: 23.5 µM (active)
[17]
  Potency: 0.418 µM (active)
[18]
  Potency: 0.148 µM (active)
[13]
  Potency: 10.5 µM (active)
[14]
  Potency: 13.2 µM (active)
[4]
  Potency: 0.105 µM (active)
[5]
  Potency: 6.62 µM (active)
[6]
  Potency: 0.0418 µM (active)
[19]
  Potency: 0.418 µM (active)
[7]
  Potency: 7.43 µM (active)
[16]
  Potency: 7.43 µM (active)
[10]
  Potency: 0.0418 µM (active)

## CC(Oc1ccc(O)cc1)(P(=O)(O)O)P(=O)(O)O
[20]
  Potency: inactive
[2]
  Potency: inactive
[12]
  Potency: inactive
[14]
  viability: 108%
[4]
  Potency: inactive
[5]
  Potency: inactive
[6]
  Potency: inactive
[7]
  Potency: 2.35 µM (active)
[16]
  Potency: inactive
[8]
  Potency: inactive
[10]
  Potency: inactive

## COc1ccc(C(C)=O)c(O)c1
[20]
  Potency: inactive
[2]
  Potency: inactive
[3]
  Potency: inactive
[18]
  Potency: inactive
[13]
  Potency: inactive
[14]
  viability: 112%
[4]
  Potency: 18.7 µM (active)
[7]
  Potency: inactive
[16]
  Potency: inactive
[9]
  Potency: inactive
[10]
  Potency: inactive

## CC(N[C@H]1CCCC[C@H]1NC(=O)c1ccc(Cl)cc1)c1cccc2ccccc12 (stereo not given in full)
[20]
  Potency: inactive
[2]
  Potency: inactive
[12]
  Potency: 83.3 nM (active)
[14]
  viability: 94.8%
[15]
  Potency: inactive
[9]
  Potency: inactive

## O=c1[nH]c(=O)n([C@H]2C[C@@H](O)[C@@H](CO)O2)cc1C=CBr
[20]
  Potency: inactive
[2]
  Potency: inactive
[12]
  Potency: inactive
[3]
  Potency: inactive
[15]
  Potency: inactive
[4]
  Potency: inactive
[5]
  Potency: inactive
[6]
  Potency: inactive
[7]
  Potency: inactive
[16]
  Potency: inactive
[8]
  Potency: inactive
[9]
  Potency: inactive
[10]
  Potency: inactive
